HCV inh: qHTS Assay for Inhibitors of Hepatitis C Virus (HCV); Huh7.5.1 HCVcc-Cre infection, luciferase reporter, 44 h; Potency, µM (doses to about 41.8 µM), for the others: at the highest dose activity change, negative = inhibition, most hits filed as inhibitors; 340,000 tested, 3.4% active; note: potency is the fitted concentration of half-maximal effect
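HCVcc-Cre virus at an moi near 0.5 was added right after compound to cells cultured 4 h from seeding (1,000 cells/well). Luciferase activity was determined 44 h later, 15 min after substrate addition at RT.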
AmpC inh detg: qHTS Inhibitors of AmpC Beta-Lactamase (assay with detergent); AmpC hydrolysis of nitrocefin, absorbance 480 nm, 0.01% Triton; 370,000 tested, 0.041% active; P00811; AID 485294, 2010; Potency, µM (series often up to 114 µM), for inactives: top-dose activity change, negative = inhibition, actives largely listed as inhibitors;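 note: potency is the fitted concentration of half-maximal effect; 0% = no-compound wells and -100% = no-enzyme wells; nearly all actives have a fitted effect of over 25% in size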
Target sequence (P00811 whole entry, looked up): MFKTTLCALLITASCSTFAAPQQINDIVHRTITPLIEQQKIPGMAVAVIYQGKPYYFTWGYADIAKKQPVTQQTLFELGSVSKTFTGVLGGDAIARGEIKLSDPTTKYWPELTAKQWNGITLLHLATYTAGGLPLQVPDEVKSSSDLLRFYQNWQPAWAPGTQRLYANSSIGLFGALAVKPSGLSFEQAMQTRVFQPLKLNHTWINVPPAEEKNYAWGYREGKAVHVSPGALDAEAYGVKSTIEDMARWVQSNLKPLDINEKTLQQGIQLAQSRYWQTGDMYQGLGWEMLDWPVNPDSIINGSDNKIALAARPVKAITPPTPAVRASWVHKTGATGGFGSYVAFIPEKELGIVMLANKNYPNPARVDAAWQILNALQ
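20 mM phosphate pH 7.0 + 0.01% (detergent screen) or 0.0001% Triton X-100; 5.3 nM AmpC reagent; cpd preinc 15 min RT; nitrocefin (800 uM stock) to start; A480 q20 s × 4 min; Activity was normalised to no-enzyme and no-compound control wells.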
HCMV inh: qHTS Assay for inhibitors of the human cytomegalovirus (HCMV) | HFF cells, HCMV-luciferase reporter, 72 h; stronger effect = lower value | activity change, negative = inhibition, % at 57.5 µM | AID 1259415, 2018 | 410,000 tested, 4.5% active; in the data active = activity change below about -60%; inconclusive = no clear call, values can overlap the other calls; inactive = above about -39%
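HFF cells seeded 16 h at 37C, treated with compounds, infected with luciferase-reporter HCMV at MOI 1 PFU/cell; luciferase read at 72 h post infection, normalized to buffer-only and Salinomycin controls.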
AmpC inh no detg: qHTS Inhibitors of AmpC Beta-Lactamase (assay without detergent) | P00811 | AmpC nitrocefin hydrolysis, absorbance 480 nm, 0.0001% Triton | Potency, µM (doses to about 57.1 µM), without a hit: at the top dose activity change, negative = inhibition, hits mostly inhibitors | 330,000 tested, 0.52% active;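 note: potency is the fitted concentration of half-maximal effect; plate controls were no compound for no effect and no enzyme for full effect; nearly all actives have a fitted effect of over 20% in size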
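AmpC (5.3 nM in the dispensed reagent) in 20 mM phosphate pH 7.0 with 0.01% (detergent screen) or 0.0001% Triton X-100 was preincubated with compounds for 15 min at room temperature. Nitrocefin was then added from an 800 uM solution, and hydrolysis was followed at 480 nm.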
FMDV inh: High Throughput Screening for Foot and Mouth Disease Virus Antivirals; 410,000 tested, 1.2% active; Potency, µM (titrated, usually from 57.9 µM), inactives show top-dose activity change, negative = inhibition, hits mostly inhibitors; AID 1159524, 2015; FMDV antiviral cell-based qHTS; calls by dose curve; tested in HEK293T cells; note: read-out not given here; potency is the fitted concentration of half-maximal effect; nearly all actives have a fitted effect of over 45% in size
Numbers without * were called inactive; u = inconclusive; x = no result shown. Sampled rows, rich in hits. Any-hit rate of the full collection: about 7.3%. Unless noted, calls come from the whole dose curve; as a rule, active = well fitted curve in the direction sought with a large enough effect; inconclusive = small, poorly fitted or top-dose-only effect, or another doubt; inactive = no such curve, though single readings can be large; an effect the other way counts as inactive or inconclusive. Unless noted, % is set by controls: 0 for no effect and ±100 for the full control effect.

SMILES	HCV inh	AmpC inh detg	HCMV inh	AmpC inh no detg	FMDV inh
Cc1cc(C)nc(N/N=C/C2=C(N3CCOCC3)C(=C/c3ccccc3)/CC2)n1	u	3%	u	52%	28µM*
N#Cc1cccc(NC(=O)c2cc(C3CCCCN3C(=O)c3ccccc3)on2)c1 (stereo unspecified)	x	x	u	x	-21%
CN(C)c1cccc(C(=O)N(C)C2CCCN(Cc3ccccc3F)C2)c1 (stereo unspecified)	-17%	0%	-71*	12%	15%
Cc1cccc(C)c1N(CC(=O)NCc1ccco1)C(=O)CNS(=O)(=O)c1ccc(F)cc1	14%	1%	12	23%	25%
O=C(Nc1cccc(C(F)(F)F)c1)c1cc(-c2ccc(Cl)s2)nc2ccccc12	x	19%	-1	x	u
Cc1cc(C(=O)N/N=C/c2cccc([N+](=O)[O-])c2)c2ccccc2n1	-15%	-13%	-34	-17%	-29%
Cc1ccc(NC(=O)c2ccc(OCc3c(C)noc3C)cc2)nc1	11µM*	-6%	u	-17%	u
O=S(=O)(c1ccccc1)c1nc(-c2ccc(Cl)cc2Cl)oc1N1CCCCCC1	x	28%	6	x	7%
Cn1nc(C(F)(F)F)c(-c2cccc(C(F)(F)F)c2)c1NC(=O)c1nccnc1C(=O)O	23%	-7%	21	6%	-3%
Cc1nn(Cc2c(Cl)cccc2Cl)c(C)c1NC(=O)c1cnn2c(C(F)F)cc(-c3ccccc3)nc12	-11%	-14%	-8	17%	0%
CN(C)CCNc1ccc2nnn3c4ccc(O)cc4c(=O)c1c23	10µM*	x	-88*	x	-12%
COCc1c(C(=O)N2CCN(C(C)C)CC2)cnn1-c1nccc(-c2cc(C)sc2C)n1	x	x	x	x	-10%
Nc1ccc(C(=O)OCc2nc3cc4ccccc4cc3[nH]2)cc1	-28%	-5%	-93*	u	20%
Cc1cccc(C(=O)NCc2nc(-c3ccccc3NC(=O)C3CCCO3)oc2C)c1 (stereo unspecified)	x	x	x	x	5%
CCCC(=O)NC(c1ccc(OC)c(OC)c1)c1cc(Cl)c2cccnc2c1O (stereo unspecified)	-26%	-5%	-99*	12%	-1%
CCc1ccc(C(=O)c2cn(CC(=O)Nc3ccc(F)cc3)c3ccc(OC)cc3c2=O)cc1	x	12%	-71*	x	-25%
CCC(C)c1ccc(NC(=O)C2CCN(c3ncccn3)CC2)cc1 (stereo unspecified)	u	3%	-17	18%	20%
O=c1c2ccccc2nc(/C=C/c2ccc(Br)cc2)n1CCCO	u	1%	-71*	182%	0%
O=C(Nc1cccnc1)c1ccccc1-c1nc(-c2ccccc2F)no1	u	u	-13	-22%	6%
c1ccc(-c2ccccc2OCCCN2CCCC2)cc1	-23%	-4%	-3	19%	-20%
CC(C)N(CC(=O)Nc1ccc(Cl)cc1C(F)(F)F)C(=O)CCl	4µM*	-14%	-99*	-16%	16µM*
Cc1ccc2[nH]c3c(c2c1)CN(C(=O)CN1CCN(C(=O)c2ccco2)CC1)CC3	x	11%	7	93%	x
COc1ccc(NC(=O)c2cccs2)cn1	5%	2%	34	-20%	16%
COc1cc(C2C(=O)N(C3CCCCCC3)CC(=O)N2Cc2ccccc2)ccc1OC(C)C (stereo unspecified)	x	-3%	u	x	-7%
O=C(/C=C/c1ccccc1)NC(NC(=S)Nc1ccc(Cl)cc1Cl)C(Cl)(Cl)Cl (stereo unspecified)	10µM*	u	x	-32%	-25%
C=CCn1c(NCc2cc(Cl)ccc2O)nc2ccccc21	u	-17%	57	14µM*	23%
Cc1ccc(S(=O)(=O)C2CS(=O)(=O)CC2O)cc1 (stereo unspecified)	13%	u	-26	4%	x
CCCS(=O)(=O)Nc1ccc(Nc2c3ccccc3nc3ccccc23)c(OC)c1	u	x	-76*	x	-14%

Screens: PubChem, National Center for Advancing Translational Sciences (NCATS)
